{"source": "PubChem BioAssay AID588342", "about": "(National Center for Advancing Translational Sciences (NCATS), 2011)", "note": "Among all 360,000 compounds or so, about 25,000 (6.9%) were called active. Roughly 9% stayed inconclusive and do not appear here. This is one part of a sample in which actives are shown more often than they occur. Calls follow the shape of the dose curve; as a rule, active = well fitted inhibition curve with a large enough effect; inconclusive = small, poorly fitted or top-dose-only effect; inactive = flat fitted curve, though single readings scatter. Potency is read from the fitted curve at half-maximal effect.", "data": [{"biological_target": "Luciferin 4-monooxygenase (Photinus pyralis) (UniProt P08659)", "sequence (P08659 whole entry, looked up)": "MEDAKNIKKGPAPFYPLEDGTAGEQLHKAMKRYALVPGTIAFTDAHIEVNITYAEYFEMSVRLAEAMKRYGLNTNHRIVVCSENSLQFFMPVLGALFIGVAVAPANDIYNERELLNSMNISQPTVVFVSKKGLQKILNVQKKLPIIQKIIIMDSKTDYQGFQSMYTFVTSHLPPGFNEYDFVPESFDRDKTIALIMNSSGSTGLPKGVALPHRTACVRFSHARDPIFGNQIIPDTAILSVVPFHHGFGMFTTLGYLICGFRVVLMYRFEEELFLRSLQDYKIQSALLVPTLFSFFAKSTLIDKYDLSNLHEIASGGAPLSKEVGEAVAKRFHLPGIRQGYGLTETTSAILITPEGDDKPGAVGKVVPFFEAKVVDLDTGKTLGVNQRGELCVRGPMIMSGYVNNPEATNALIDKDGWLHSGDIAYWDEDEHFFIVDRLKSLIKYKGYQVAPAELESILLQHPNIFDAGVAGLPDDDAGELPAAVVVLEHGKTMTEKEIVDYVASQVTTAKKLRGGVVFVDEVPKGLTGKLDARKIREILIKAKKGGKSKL", "assay": "qHTS profiling assay for firefly luciferase inhibitor/activator using purifed enzyme and Km concentrations of substrates (counterscreen for miR-21 project); also: nearly all actives have a fitted effect of over 55% in size;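 as to activity change, negative = inhibition: plate controls were vehicle for no effect and reference inhibitor for full effect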", "conditions": "purified FLuc, luminescence inhibition; series mostly up to 57.5 µM; activity change, negative = inhibition: at the top concentration", "procedure,_shortened": "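Purified P. pyralis luciferase, 10 nM final, with Km-level 10 uM D-luciferin and 10 uM ATP in 50 mM Tris acetate pH 7.5, 10 mM Mg acetate, 0.01% Tween-20, 0.05% BSA; 6-point qHTS titration about 60 µM downward; luminescence read.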", "values": [{"molecule": "NC(=O)C1CCN(C(=O)c2ccc(-c3ccccc3)cc2)CC1", "activity change, negative = inhibition": "2.52% (inactive)"}, {"molecule": "CCN(CCCNC(=O)Cn1ncc2c3ccccc3n(C)c2c1=O)Cc1ccccc1", "activity change, negative = inhibition": "-13.7% (inactive)"}, {"molecule": "CCn1c(Cc2ccc(OC)cc2)nnc1SCC(=O)Nc1ccc(N2CCOCC2)cc1", "Potency": "23.9 µM (active)"}, {"molecule": "O=S(=O)(NCc1ccccc1Cl)c1cnc[nH]1", "activity change, negative = inhibition": "-0.378% (inactive)"}, {"molecule": "COc1ccc(-c2cc(C(F)(F)F)nc(NCc3cccnc3)n2)cc1", "activity change, negative = inhibition": "2.9% (inactive)"}, {"molecule": "COc1cccc(N2CC(NC(=O)c3ccc4ccccc4c3)CC2=O)c1", "note": "(configuration not stated)", "activity change, negative = inhibition": "-1.3% (inactive)"}, {"molecule": "COc1ccc(C(=O)Nc2ccc(F)cc2F)cc1", "Potency": "10.7 µM (active)"}, {"molecule": "O=c1c2ccccc2nc2n1C1(CCCCC1)Cc1ccccc1-2", "activity change, negative = inhibition": "-1.54% (inactive)"}, {"molecule": "O=C(NNC(=O)C(O)c1ccccc1)NC1CCCCC1", "note": "(configuration not stated)", "activity change, negative = inhibition": "3.66% (inactive)"}, {"molecule": "COc1ccc(S(=O)(=O)N2CCOCC2)cc1NC(=O)CSc1cc(C)ccc1C", "activity change, negative = inhibition": "1.8% (inactive)"}, {"molecule": "O=C(NCc1ccccc1)C(c1ccccc1)N(C(=O)c1csnn1)c1ccc(F)cc1", "note": "(configuration not stated)", "activity change, negative = inhibition": "1.31% (inactive)"}, {"molecule": "Cc1oc2ncnc(N3CCOCC3)c2c1C(=O)NCCc1ccccc1", "activity change, negative = inhibition": "-1.45% (inactive)"}, {"molecule": "Cc1nnc2n1N=C(c1ccccc1)CS2", "activity change, negative = inhibition": "-2% (inactive)"}, {"molecule": "O=C1CC[C@H](O)CCN1[C@H](CSc1ccc(Br)cc1)Cc1ccccc1", "activity change, negative = inhibition": "-2.89% (inactive)"}, {"molecule": "CC1=C(C(=O)OCc2ccc(C)cc2)C(c2ccccc2Cl)CC(=O)N1", "note": "(configuration not stated)", "activity change, negative = inhibition": "-12.5% (inactive)"}, {"molecule": "C/C(=C/c1ccccc1)C(=O)N1CCN(c2ccccc2)CC1", "activity change, negative = inhibition": "-12.4% (inactive)"}, {"molecule": "COCCCN(C(=S)Nc1c(C)cc(C)cc1C)C(C)c1ccncc1", "note": "(configuration not stated)", "activity change, negative = inhibition": "0.293% (inactive)"}, {"molecule": "COc1ccc(C2CC(=O)N(Cc3ccccc3C)c3c2c(C)nn3-c2nc(C)cc(C)n2)c(OC)c1", "note": "(configuration not stated)", "activity change, negative = inhibition": "6.83% (inactive)"}, {"molecule": "CCN(CC)C(=O)CSc1nc2ccsc2c(=O)n1Cc1ccccc1Cl", "activity change, negative = inhibition": "-8.76% (inactive)"}, {"molecule": "CCOc1cc(/C=C2\\SC(N3CCCCC3)=NC2=O)ccc1O", "Potency": "10.7 µM (active)"}, {"molecule": "Cc1ccccc1OCC(=O)Nc1ccc(N2CCN(C(=O)C(C)C)CC2)c(Cl)c1", "activity change, negative = inhibition": "4.38% (inactive)"}, {"molecule": "CC(=O)N(C)c1ccc(NC(=O)C(F)(F)F)cc1", "activity change, negative = inhibition": "0.386% (inactive)"}, {"molecule": "Cc1cc(Cl)c2oc(C(=O)N3CCC(O)(c4ccccc4)CC3)c(C)c2c1", "activity change, negative = inhibition": "1.22% (inactive)"}, {"molecule": "Nc1ccc(C(=O)NCc2ccccc2)cc1", "activity change, negative = inhibition": "-5.23% (inactive)"}, {"molecule": "NS(=O)(=O)c1cccc(NC(=O)COC(=O)/C=C/c2ccco2)c1", "activity change, negative = inhibition": "-5.38% (inactive)"}, {"molecule": "O=C(Nc1ccccc1)O/N=C1\\CCCCC1c1ccc([N+](=O)[O-])cc1[N+](=O)[O-]", "note": "(configuration not stated)", "activity change, negative = inhibition": "4.78% (inactive)"}, {"molecule": "COc1cc(OC)cc(C(=O)Nc2ccc(S(=O)(=O)Nc3cc(C)on3)cc2)c1", "activity change, negative = inhibition": "-2.42% (inactive)"}, {"molecule": "COc1cccc(NC(=O)CN2CCN(c3nc(-c4cccc(OC)c4)cs3)CC2)c1", "activity change, negative = inhibition": "-18.5% (inactive)"}, {"molecule": "Cc1ccc(-n2c(=O)c3cccnc3n2CC(=O)Nc2ccccc2C(F)(F)F)cc1C", "activity change, negative = inhibition": "2.79% (inactive)"}, {"molecule": "CC1(C)O[C@@H]2[C@H](O1)[C@@H](COS(=O)(=O)O)O[C@H]2n1cnc2c(=O)[nH]cnc21", "activity change, negative = inhibition": "-0.661% (inactive)"}, {"molecule": "Cc1nc(CNS(=O)(=O)c2ccc(Oc3ccccc3)cc2)cs1", "activity change, negative = inhibition": "-1.6% (inactive)"}, {"molecule": "COc1ccc(NC(=O)Cn2cc(C(=O)c3ccncc3)c(=O)c3cc(C)ccc32)cc1Cl", "activity change, negative = inhibition": "5.88% (inactive)"}, {"molecule": "CCOc1ccccc1C(=O)NCC(c1ccc(N(C)C)cc1)N1CCCC1", "note": "(configuration not stated)", "activity change, negative = inhibition": "5.38% (inactive)"}, {"molecule": "O=C(Nc1cccc(F)c1)NC1CCCCCCC1", "Potency": "15.1 µM (active)"}, {"molecule": "COc1ccccc1C(=O)NCCC(=O)NC1=NCCS1", "activity change, negative = inhibition": "0.0399% (inactive)"}, {"molecule": "CC(C)CC(=O)N/C(N)=N/c1nc2ccccc2s1", "Potency": "0.953 µM (active)"}, {"molecule": "CCOC(=O)C1CCN(C(c2ccc(F)cc2)c2sc3nc(-c4ccco4)nn3c2O)CC1", "note": "(configuration not stated)", "activity change, negative = inhibition": "-17.7% (inactive)"}, {"molecule": "CC(Sc1nncn1C)C(=O)Nc1ccccc1-c1ccccc1", "note": "(configuration not stated)", "activity change, negative = inhibition": "1.84% (inactive)"}, {"molecule": "CCN(C(=O)CSc1nnc(C)n2c1cc1occc12)c1ccccc1", "activity change, negative = inhibition": "-7.06% (inactive)"}, {"molecule": "Cc1ccc(NC(=O)C(C)Sc2nnc(C3CC3)n2C2CC2)cc1S(=O)(=O)N1CCOCC1", "note": "(configuration not stated)", "activity change, negative = inhibition": "12.6% (inactive)"}, {"molecule": "CCOC(=O)c1c(NC(=O)CSc2cn(CCNC(=O)c3cccc(C(F)(F)F)c3)c3ccccc23)sc2c1CCC2", "activity change, negative = inhibition": "4.53% (inactive)"}, {"molecule": "COc1ccc(NC(=O)CCN2CCN(CCO)CC2)cc1", "activity change, negative = inhibition": "-2.42% (inactive)"}, {"molecule": "Cc1cccc(NC(=O)Cn2nc(-c3ccc(Cl)cc3)c3ccccc3c2=O)c1", "activity change, negative = inhibition": "-1.34% (inactive)"}, {"molecule": "c1ccc2c(c1)C(=NC1CCCCC1)NC2=NC1CCCCC1", "activity change, negative = inhibition": "1.79% (inactive)"}, {"molecule": "CCCn1nc(NS(=O)(=O)c2ccccc2)c2cc3cc(C)ccc3nc21", "Potency": "16.9 µM (active)"}, {"molecule": "COCc1cc(C)nc2sc(C(=O)NC3CCCCC3)c(N)c12", "Potency": "16.9 µM (active)"}, {"molecule": "COc1ccc(C(=O)CCc2ccccc2O)c(OC)c1", "Potency": "12 µM (active)"}, {"molecule": "COc1ccc(-c2cc3ncccc3cn2)cc1", "Potency": "5.36 µM (active)"}, {"molecule": "CCc1ccccc1NC(=O)N1CCC2(CC1)Oc1ccccc1C(=O)N2Cc1ccccc1F", "activity change, negative = inhibition": "-10.7% (inactive)"}, {"molecule": "COc1ccc2c(c1)c(N1CCCC1=O)c(C(=O)Nc1ccc(OC)c(Cl)c1)n2C", "activity change, negative = inhibition": "-10.9% (inactive)"}, {"molecule": "Cc1c(C)n(Cc2ccc(Cl)cc2)c2ccc(C(=O)N3CCN(c4ccccc4F)CC3)cc12", "activity change, negative = inhibition": "-5.91% (inactive)"}, {"molecule": "O=C(Cc1cccs1)Nc1nnc(C2CC2)s1", "activity change, negative = inhibition": "-10.2% (inactive)"}, {"molecule": "COc1ccc(CNC(=O)C2CCN(C(=O)c3ccccc3)CC2)cc1", "activity change, negative = inhibition": "3.37% (inactive)"}, {"molecule": "COCCN(C(=O)C(C)C)c1nnc(-c2ccc(C(C)(C)C)cc2)s1", "Potency": "15.1 µM (active)"}, {"molecule": "O=C(NCCCO)c1nn(-c2ccc(Cl)cc2)nc1CO", "activity change, negative = inhibition": "-18.3% (inactive)"}, {"molecule": "Cc1ccc(-c2nc(Cn3c(=O)cc(-c4ccccc4)c4c(C)nn(C)c43)c(C)o2)cc1", "activity change, negative = inhibition": "-6.05% (inactive)"}, {"molecule": "COc1ccc(-c2nc3ccccc3s2)cc1NC(=O)COc1ccccc1C", "activity change, negative = inhibition": "0.496% (inactive)"}, {"molecule": "COC(=O)c1ccc(NS(=O)(=O)c2cc3c4c(c2)C(C)C(=O)N4CCC3)cc1", "note": "(configuration not stated)", "activity change, negative = inhibition": "-0.997% (inactive)"}, {"molecule": "O=C(O)Cc1sc(-c2ccccc2)nc1-c1cccs1", "Potency": "23.9 µM (active)"}, {"molecule": "C/C(=N\\NC(=O)c1ccc(NS(=O)(=O)c2cccs2)cc1)c1ccc2ccccc2c1", "Potency": "19 µM (active)"}, {"molecule": "Cc1ccccc1C(=O)Nc1sc2c(c1C(=O)N1CCC(C)CC1)CCCC2", "activity change, negative = inhibition": "-1.02% (inactive)"}, {"molecule": "COc1ccc(-c2nn(CC(=O)NC3CCCC3)c3c2cnc2ccc(F)cc23)cc1", "activity change, negative = inhibition": "5.55% (inactive)"}]}]}
